Measurements from PubChem BioAssay AID2546 (National Center for Advancing Translational Sciences (NCATS), 2010).
The campaign covered roughly 310,000 compounds. About 11,000 (3.5%) were called active. Another 8% or so got no clear call; they are omitted. Calls come from the whole dose curve; as a rule, active = well fitted inhibition curve with a large enough effect; inconclusive = small, poorly fitted or top-dose-only effect, or effect the other way; inactive = flat fitted curve, though single readings scatter. The entries come from a sample that favours actives as a whole. A call without a number means that no potency is given here.

experiment: VP16 counterscreen qHTS for inhibitors of ROR gamma transcriptional activity; settings: Drosophila S2 Gal4-VP16 UAS-luciferase, luminescence, 20 h; series mostly up to 53.6 µM;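 note: Gal4-VP16 expression switched on by copper sulfate through the metallothionein promoter; nearly all actives have a fitted effect of over 50% in size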
Potency is the fitted concentration of half-maximal effect.

| Structure (SMILES) | Potency |
| --- | --- |
| OC(COc1ccc(Br)cc1)CN1CCCC1 (configuration not stated) | inactive |
| CCOC(=O)N1CCN(C(=O)c2ccc3c(=O)n(CCc4ccc(OC)c(OC)c4)c(=O)[nH]c3c2)CC1 | inactive |
| Cc1cc(NC(=O)COc2ccc(Cl)cc2Cl)n(CCC#N)n1 | inactive |
| N#C[C@]1(S(=O)(=O)c2ccccc2)C[C@@H]2ON=C(c3cccc(Br)c3)[C@@H]2C1 | 11.2 µM (active) |
| Cc1cccn2c(=O)c3cc(C(=O)NCCN4CCOCC4)c(=N)n(Cc4cccnc4)c3nc12 | inactive |
| CCOC(=O)c1ccc2[nH]c3c(c2c1)CCCC3NC=O (configuration not stated) | inactive |
| COc1cc(/C=C/C(=O)O)cc(S(=O)(=O)Nc2ccccc2C(=O)NCCc2ccccc2)c1OC | inactive |
| COC(=O)c1cccc(N(CC(=O)NCC2CCCO2)C(=O)CCC(=O)Nc2cc(C)on2)c1 (configuration not stated) | inactive |
| O=C(Nc1ccccc1)c1nnsc1S(=O)(=O)c1ccc(Cl)cc1 | 11.2 µM (active) |
| O=C(Nc1ccccc1N1CCCCC1)c1cccc(F)c1 | inactive |
| O=C(NCC(=O)N1CCN(c2ccccc2O)CC1)c1ccc2ccccc2c1 | inactive |
| CCCn1c2ccccc2c2cnn(CC(=O)NCCCN3CCCCC3CC)c(=O)c21 (configuration not stated) | inactive |
| Clc1nc(NC2CCCC2)nc(N2CCOCC2)n1 | inactive |
| Cc1cnc(NC(=O)CSc2c(Cl)cccc2Cl)s1 | inactive |
| COc1ccc(/C=N/NC(=O)c2ccccc2)cc1OS(=O)(=O)c1ccccc1 | inactive |
| CC1CCCN(S(=O)(=O)c2ccc(C(=O)Nc3nnc(-c4ccncc4)o3)cc2)C1 (configuration not stated) | inactive |
| CCC(CC)COC(=O)C1=C(C)NC(=O)NC1c1ccc([N+](=O)[O-])cc1 (configuration not stated) | inactive |
| C=CCCN(C(Cc1ccccc1)C(=O)OC)S(=O)(=O)c1cc(Br)ccc1Br (configuration not stated) | inactive |
| c1ccc(-c2noc(-c3cccs3)n2)nc1 | 12.6 µM (active) |
| CC(C)CC(O)C1CCN(C(=O)CCc2nnc(-c3ccc4c(c3)OCO4)o2)CC1 (configuration not stated) | inactive |
| O=C(O)CCCn1c(=O)c2cccn2c2ccc(F)cc21 | inactive |
| COC(=O)c1ccccc1NC(=O)CSc1n[nH]c(-c2ccncc2)n1 | inactive |
| COc1cc(C(=O)NCC2(c3ccccc3)CCCC2)ccc1OC(C)C | inactive |

| Structure (SMILES) | Potency |
| --- | --- |
| CCCNC(=O)COc1coc(CN2CCN(Cc3ccccc3)CC2)cc1=O | inactive |
| COc1ccc(NC(=O)c2sc3nc(C)nc(N4CCN(c5ccccn5)CC4)c3c2C)c(OC)c1 | inactive |
| O=c1c2cc([N+](=O)[O-])ccc2nc2n1CCC2 | inactive |
| O=C(Nc1nc2ccc([N+](=O)[O-])cc2s1)c1ccncc1 | inactive |
| O=C(OCC(=O)N1CCN(C(=O)c2ccco2)CC1)c1cccc(O)c1 | inactive |
| COc1ccc(Cl)cc1NC(=O)c1cccc(N2C(=O)C3CC=CCC3C2=O)c1 (configuration not stated) | inactive |
| Cc1csc(=NC(=O)c2ccccc2)n1CCO | inactive |
| O=[N+]([O-])c1cccc2ncccc12 | inactive |
| S=c1[nH]nc(-c2cccs2)n1/N=C/c1cccs1 | inactive |
| COC(=O)c1ccc(CSc2ccc3nnc(-c4ccccc4)n3n2)o1 | 20 µM (active) |
| CN(C)S(=O)(=O)c1cccc(NC(=O)Cc2ccsc2)c1 | inactive |
| COc1cccc(-n2c(=S)[nH]c3c(oc4ccccc43)c2=O)c1 | 11.2 µM (active) |
| O=C1N=C(N2CCCC2)S/C1=C\c1cccc(Br)c1 | inactive |
| CCCCC1S/C(=N/N=C/c2cccs2)NC1=O (configuration not stated) | 0.316 µM (active) |
| Cc1ccc(/C=C2/SC(=S)N(CCC(=O)NCCCN3CCOCC3)C2=O)cc1 | inactive |
| Cc1nc(NC(=O)c2ccc3c(c2)OCCO3)ccc1Br | inactive |
| CCOC(=O)C1(Cc2ccccc2C)CCCN(C(=O)c2ccc(COC)o2)C1 (configuration not stated) | inactive |
| CC(=O)Oc1ccc(-c2cccc(C(=O)N3CCCCC3)c2)cc1 | inactive |
| CCc1ccc(NC(=O)CS(=O)CC(=O)NCCCc2ccccc2)cc1 (configuration not stated) | inactive |
| CC(C)c1ccc(S(=O)(=O)N2CCN(C(=O)c3ccc(N4CCCC4)c([N+](=O)[O-])c3)CC2)cc1 | inactive |
| CCN(C(=O)COc1ccc(C(=O)c2ccccc2)cc1)c1ccccc1 | inactive |
| COc1ccc(COC(=O)c2ccc(Cl)c(S(=O)(=O)N3CCOCC3)c2)cc1F | inactive |
| O=C(NCc1ccccc1)c1onc(CSc2nc3ccccc3[nH]2)c1C(=O)NCc1ccccc1 | inactive |

| Structure (SMILES) | Potency |
| --- | --- |
| COc1ccc(-c2nn(-c3ccccc3)cc2C(=O)Nc2nc(CC(C)=O)ns2)cc1 | 12.6 µM (active) |
| CN(c1ccccc1)S(=O)(=O)c1ccc(Cl)c(C(=O)NCCc2c[nH]c3ccccc23)c1 | inactive |
| O=S(=O)(c1ccc(Br)cc1)c1nc(-c2ccccc2)oc1N1CCOCC1 | inactive |
| COc1cc(C)c(C)cc1S(=O)(=O)N1CCCc2ccccc21 | inactive |
| CCOc1ccccc1OCCCNCc1ccccc1 | inactive |
| CCCc1nc(SCC(=O)N2CCCC2)c2c(=O)n(C)c(=O)n(C)c2n1 | inactive |
| OC(CNCCc1ccc(Cl)cc1Cl)COc1ccccc1 (configuration not stated) | inactive |
| O=C1CSC(=S)N1/N=C/c1ccc(O)c([N+](=O)[O-])c1 | inactive |
| Cc1ccc(S(=O)(=O)Nc2ccc3ncccc3c2)cc1 | 17.8 µM (active) |
| O=C(Nc1ccc(NC(=O)c2ccccc2F)cc1)c1ccccc1F | inactive |
| O=C(c1cc(C(F)(F)F)cc(C(F)(F)F)c1)N1CCC2(CC1)CN(c1ccncc1)C2 | inactive |
| COc1cccc(CNC(=O)Cn2c(=O)oc3cc(S(=O)(=O)N4CCCCC4)ccc32)c1 | inactive |
| CCOC(=O)c1c(NC(=O)c2ccc(Br)o2)sc2c1CCCC2 | inactive |
| Cc1cc2oc(=O)cc(CN3CCN(Cc4ccccc4)CC3)c2cc1C | inactive |
| CCCCCNC(=O)Cc1ccc(OC)cc1 | inactive |
| CC(=O)c1cccc(NC(=O)CN2C(=O)c3cccnc3Oc3ccc(Cl)cc32)c1 | inactive |
| COc1cc2ccccc2cc1C(=O)Nc1ccccc1C | inactive |
| CCc1ccc(C(=O)NN=C2CCCCCC2)s1 | inactive |
| CSCCC(NS(=O)(=O)c1ccc(C)cc1)C(=O)NCCc1c[nH]c2ccccc12 (configuration not stated) | inactive |
| CCn1c2ccccc2c2cc(NC(=O)CNC)ccc21 | inactive |
| COc1cc(/C=C(\C#N)c2nc3ccccc3[nH]2)ccc1O | inactive |
| Cc1ccsc1C(=O)N/N=C/c1ccc([N+](=O)[O-])cc1 | inactive |
| COc1cc2c(cc1OC)C(c1cccc([N+](=O)[O-])c1)=NCC2 | inactive |

| Structure (SMILES) | Potency |
| --- | --- |
| CC(=O)c1ccc(Oc2cc(C)nc(-n3nc(C)cc3C)n2)cc1 | 6.31 µM (active) |
| O=C(COc1ccc2c3c(c(=O)oc2c1)CCCC3)NCC(O)c1ccccc1 (configuration not stated) | inactive |
| COc1ccc(CCNC(=S)NC(=O)/C=C/c2ccc(C)cc2)cc1OC | 10 µM (active) |
| O=C(C[n+]1cc(Br)cc2ccccc21)c1ccc(F)cc1 | inactive |
| CCCc1nn2c(=O)cc(CSCC(=O)Nc3cccc(C)c3)nc2s1 | inactive |
| Cc1cc(S(=O)(=O)c2cc3ccc(O)c(C)c3oc2=O)ccc1F | inactive |
| Cc1c(Cl)cccc1NC(=S)NCc1ccc2c(c1)OCO2 | 11.2 µM (active) |
| CCC(C)(C)NC(=O)C(c1ccc(O)cc1)N(Cc1ccco1)C(=O)CCC(=O)Nc1ccccn1 (configuration not stated) | inactive |
| CCOC(=O)c1ccccc1NC(=O)CC1Nc2ccccc2NC1=O (configuration not stated) | inactive |
| S=C(NN=C1CCN(Cc2ccccc2)CC1)NC1CCCCC1 | inactive |
| O=C(CC1Nc2ccccc2NC1=O)Nc1ccccc1NC(=O)CC1Nc2ccccc2NC1=O (configuration not stated) | inactive |
| Cc1ccc(O)c(CNc2nc3ccccc3[nH]2)c1 | inactive |
| CC1CCCCC1NC(=O)c1cn(C)c2ccc(S(=O)(=O)N3CCOCC3)cc2c1=O (configuration not stated) | inactive |
| CCN1C(=NCCc2cccnc2)N[C@@H](c2ccccc2)C(C(=O)OC)=C1C | inactive |
| CCCCn1c(=S)[nH]c2ccccc2c1=O | 5.01 µM (active) |
| CCOc1nc(-c2ccc(OC)cc2)ccc1-c1noc(-c2cc(OC)c(OC)c(OC)c2)n1 | inactive |
| CC1=CC(C)(C)Nc2ccc(OC(=O)C(Cc3ccccc3)N3C(=O)C4CCCCC4C3=O)cc21 (configuration not stated) | inactive |
| CC1CC(=S)Nc2ccccc2N1Cc1ccccc1 (configuration not stated) | 3.16 µM (active) |
| COc1ccc(-n2ncc3c(SCC(=O)NNC(C)=O)ncnc32)cc1 | inactive |
| COc1cccc(NC(=O)CN(C)C(=O)c2ccccc2CCc2ccccc2)c1 | inactive |
| COC(=O)[C@H](Cc1ccccc1)NC(=O)Nc1ccc(OC)cc1 | inactive |
| Clc1ccc(C(Cn2ccnc2)OCc2ccsc2Cl)c(Cl)c1 (configuration not stated) | 15.8 µM (active) |
| CC(C)c1cc(C(=O)N/N=C/c2ccoc2)c(O)c(C(C)C)c1 | 3.16 µM (active) |

| Structure (SMILES) | Potency |
| --- | --- |
| CCc1ccc(NC(=O)N2CCc3ccccc3C2)cc1 | inactive |
| Cc1ccc(-n2[nH]c(C)c(/C=N/N3C(=O)c4cccc5cccc(c45)C3=O)c2=O)cc1 | 12.6 µM (active) |
| Cc1cccc(C(=O)NCCCN(C)CCCNC(=O)c2cccc(C)c2)c1 | inactive |
| COc1ccccc1C(=O)N1CC2(C)CC1CC(C)(C)C2 (configuration not stated) | inactive |
| C=C(C)COc1ccc(-c2n[nH]c(C)c2-c2ccccc2)c(O)c1 | 3.16 µM (active) |
| Cc1noc(C)c1CCC(=O)N1CCCC(CO)(Cc2ccccc2)C1 (configuration not stated) | inactive |
| Cn1nccc1C(=O)NC1CCCc2c1cnn2-c1ccccc1F (configuration not stated) | 1.41 µM (active) |
| C[C@H](NC(=O)OC(C)(C)C)c1nnc(SCC(N)=O)o1 | inactive |
| O=C(Nc1ccc(N2CCCC2=O)cc1)c1cncc(Br)c1 | inactive |
| S=c1[nH]nc(-c2cccnc2)n1/N=C/C(Cl)=C\c1ccccc1 | 7.08 µM (active) |
| CSc1ccccc1NC(=O)c1ccc2c(c1)CCN2S(C)(=O)=O | inactive |
| Cn1c(CO)cnc1SCc1ccccc1 | inactive |
| CN(Cc1nc2ccccc2c(=O)[nH]1)Cc1cc(=O)oc2ccc3ccccc3c12 | inactive |
| CCOc1cc(/C=N/n2cnnc2)c(Br)cc1O | 5.62 µM (active) |
| CC(C)(c1ccccc1)c1ccc(OCCN2CCCC2)cc1 | inactive |
| O=c1c2ccccc2nc2n1C1(CCCCC1)Cc1ccccc1-2 | inactive |
| Cc1cc(C2=NNC(=Nc3ccc(S(=O)(=O)N4CCOCC4)cc3)SC2)c(C)n1CC1CCCO1 (configuration not stated) | inactive |
| Cc1ccc(S(=O)(=O)N(CC(=O)Nc2cccnc2)c2ccc(Br)cc2)cc1 | inactive |
| c1coc(CNc2ncnc3ccccc23)c1 | 10 µM (active) |
| COc1ccc(OC)c(NC(=O)c2ccc3c(c2)CCN3S(C)(=O)=O)c1 | inactive |
